Reference: PubChem BioAssay AID686978 (National Center for Advancing Translational Sciences (NCATS), 2013)
Values joined by “and” are separate entries in the source; they are usually repeats but may differ in a detail not shown here. Equal values may be shown once. Hit rate of the full screen: of about 420,000 compounds, about 64,000 (15%) were called active. A call without a number means that no potency is given here. Inconclusive results (about 27%) are left out. This excerpt belongs to a sample that is enriched for actives. Values without a mark were called inactive. Calls follow the shape of the dose curve; as a rule, active = well fitted inhibition curve with a large enough effect; inconclusive = small, poorly fitted or top-dose-only effect; inactive = flat fitted curve, though single readings scatter.

assay: qHTS for Inhibitors of human tyrosyl-DNA phosphodiesterase 1 (TDP1): qHTS in cells in absence of CPT; details: DT40 Tdp1-/- hTDP1 cells, no CPT, ATP luminescence, 48 h; series mostly up to 46.2 µM; also: nearly all actives have a fitted effect of over 55% in size
Procedure, shortened: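 Camptothecin absent (DMSO only). Human TDP1-complemented DT40 knockout cells, 400 cells/well, 37 °C for minimum 48 hr; ATP measured via CellTiter-Glo, 30 min dark incubation, luminescence.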
Potency is read from the fitted curve at half-maximal effect.

SMILES	Potency	activity change, negative = growth inhibition
O=c1c2ccccc2nc(CBr)n1-c1ccc(Cl)cc1	inactive	–
CC(C)CN1CCN(Cc2ccccc2C(F)(F)F)CC1CCO (centres undefined)	inactive	–
CCc1nnc(NS(=O)(=O)c2ccc(N=Cc3c(O)n(-c4ccccc4)c(=O)[nH]c3=O)cc2)s1	inactive	–
Cc1cc(=O)oc2c(C)c(OCC(=O)N3CCN(Cc4ccc5c(c4)OCO5)CC3)ccc12	inactive	–
CCN1C(=O)C(=Cc2c(C)n(CC(=O)NCC3CCCO3)c3ccccc23)C(=O)N(CC)C1=S (centres undefined)	inactive	–
Cc1ccc(S(=O)(=O)N(C)c2ccc(C(=O)NCC3(N(C)C)CCCCC3)cc2)cc1	inactive	–
CCCCC(=O)N/N=C/c1c(O)n(CCC2=CCCCC2)c(=O)[nH]c1=O	25.9 µM (active)	–
CC(C)Nc1nc(Cl)nc(NC(C)C)n1	inactive	–
O=C(c1cc2nc(-c3ccccc3)cc(-c3ccccc3)n2n1)N1CCC2(CC1)OCCO2	23.1 µM (active)	–
CN(C)CCCN=Cc1c(O)n(Cc2ccco2)c(=O)[nH]c1=O	inactive	–
O=C(N/N=C/c1c(O)n(C2CC2)c(=S)[nH]c1=O)c1ccccc1Cl	inactive	–
COC([CH2][Hg])CNC(=O)c1ccccc1OCC(=O)O (centres undefined)	1.68 µM (active)	–
COC(=O)CN(CCCl)P1(=O)OCCCN1CCCl (centres undefined)	inactive	–
COc1ccccc1NC(=O)N1C[C@@H]2C[C@@H](C1)c1cccc(=O)n1C2	inactive	–
O=C(Nc1cccc2ccccc12)N1CCC2(CC1)OCCO2	inactive	–
Cc1nc2ccccn2c1P(=S)(N1CCCCC1)N1CCCCC1	18.4 µM (active)	–
C1CC[C@H]([C@@]23C[C@H](C[C@H]4CCCN[C@H]42)[C@@H]2CCCCN2C3)NC1	–	-7.17% [at 9.04 µM]
CCC(C)(O)C(=O)OC1C(=O)OC2CC3C(C)=CC(=O)C(O)C3(C)C3C4(O)OCC23C1C(C)C4O (centres undefined)	0.13 µM (active)	–
COC(=O)C1=C(c2ccc(OCc3ccccc3)cc2)C[C@@H]2CC[C@H]1N2C(=O)NCc1ccc(Cl)cc1	16.4 µM (active)	–
CCOP(=O)(OCC)C(Nc1cccc(C)c1)c1ccc(F)cc1 (centres undefined)	16.4 µM (active)	–
COc1ccc(-n2nnnc2C(c2cccc3ccccc23)N2CCC(n3c(=O)[nH]c4ccccc43)CC2)cc1 (centres undefined)	16.4 µM (active)	–
COc1ccc2cc1Oc1ccc(cc1)C[C@H]1c3cc(c(OC)cc3CCN1C)Oc1c(O)c(OC)cc3c1[C@H](C2)N(C)CC3	8.2 µM (active)	–
CC(=O)c1ccc(OC(NC(=O)Cc2ccccc2)C(Cl)(Cl)Cl)cc1 (centres undefined)	inactive	–

SMILES	Potency	activity change, negative = growth inhibition
Nc1ccc(Cc2ccc(N)c(Cl)c2)cc1Cl	inactive	–
Cc1cc(OCc2cc(C(=O)O)oc2C)c2c3c(c(=O)oc2c1)CCCC3	inactive	–
Cc1ccc(-c2cc(C(=O)N3CCC4(CC3)OCCO4)no2)cc1	inactive	–
COCCNC(=O)CN1C2CCC1CC(O)(c1cccnc1)C2 (centres undefined)	inactive	–
c1ccc(N2Cc3ccccc3-n3nncc3C2)nc1	inactive	–
CC(=O)NC(=O)NC(C)Cc1ccccc1 (centres undefined)	inactive	–
COc1ccc(Cn2c(O)c(/C=C3/C=CC=N3)c(=O)[nH]c2=O)cc1	16.4 µM (active)	–
O=C(CN1CCCCC1)Nc1ccc(Br)cc1C(=O)c1ccccc1Cl	inactive	–
COC(=O)COc1cc(C)cc2oc(=O)c3c(c12)CCCC3	inactive	–
O=c1[nH]c(=S)n(C2CC2)c(O)c1/C=N/N1CCOCC1	inactive	–
c1cncc(CNCCc2c[nH]c3ccccc23)c1	inactive	–
Oc1ccc2c3c1OC1[C@H](O)CC[C@@]4(O)[C@@H](C2)N(CC2CC2)CC[C@]314 (some centres undefined)	inactive	–
CCOP(=O)(OCC)C(NC(=O)c1ccc(C)cc1)C(Cl)(Cl)Cl (centres undefined)	inactive	–
C=Cn1ccnc1P(=S)(c1cc(N(CC)CC)ns1)c1nccn1C=C	inactive	–
CCc1ccccc1NC(=O)c1sc2nc3c(cc2c1N)CN(Cc1ccccc1)CC3	5.8 µM (active)	–
Cn1c(O)c(C=NCCN2CCNCC2)c(=O)n(C)c1=O	inactive	–
CC(C)c1c(CN(C)C(C)Cc2ccccc2)n(C)n(-c2ccccc2)c1=O (centres undefined)	inactive	–
Cc1ncsc1CCCl	inactive	–
CNC(=S)N/N=C1\C2CN3CCN(C2)CC1(c1ccccc1)C3	inactive	–
Cc1ccc(-n2c(-c3ccc([N+](=O)[O-])cc3)nc3ccccc3c2=O)cc1	8.2 µM (active)	–
CC(=O)N1CN2CN(C(C)=O)CC(C(=O)c3ccc(Br)cc3)(C2)C1	inactive	–
COc1ccc(C(=O)C2CCCN(Cc3ccc(C)s3)C2)cc1OC (centres undefined)	14.6 µM (active)	–
O=S(=O)(O)C(F)(F)C(F)(F)C(F)(F)C(F)(F)F	inactive	–

SMILES	Potency	activity change, negative = growth inhibition
COc1ccc(CCn2c(O)c(C=NC3CC3)c(=O)[nH]c2=O)cc1OC	inactive	–
CN(C)C(=O)Oc1ccc(OCc2cccc[n+]2C)cc1	inactive	–
CNC(=O)N(C)c1nnc(C(C)(C)C)s1	inactive	–
CCC(=NCc1ccco1)c1c(O)n(Cc2ccccc2)c(=O)[nH]c1=O	inactive	–
CC1([N+](=O)[O-])COP(=O)(Nc2ccc(F)cc2)OC1 (centres undefined)	inactive	–
CCN(Cc1ccccc1)S(=O)(=O)c1ccc2c(c1)CCCN2C(C)=O	18.4 µM (active)	–
CC(=C1C(=O)c2ccccc2C1=O)N1CCN(CCN=Cc2c(O)n(C)c(=O)n(C)c2=O)CC1	inactive	–
CCCCn1c(O)c(C(CC)=NCc2ccco2)c(=O)[nH]c1=O	inactive	–
CN1[C@@H]2CC[C@H]1CC(OC(=O)c1cc(Cl)cc(Cl)c1)C2 (some centres undefined)	13.3 µM (active) and 11.9 µM (active)	–
O=c1[nH]c2ccccc2n1C1CCN(C(c2ccccc2)c2nnnn2Cc2ccccc2)CC1 (centres undefined)	14.6 µM (active)	–
CN(C)CC1CCCCC1=O (centres undefined)	13 µM (active)	–
OCC#CC[N+]1(CC#Cc2ccccc2)CCCC1	inactive	–
Cc1cccc(-n2c(O)c(/C=N/N3CCOCC3)c(=O)[nH]c2=S)c1	inactive	–
CCC(=O)OC(Cc1ccccc1)(c1ccccc1)C(C)CN(C)C (centres undefined)	inactive	–
Cc1ccc(S(=O)(=O)N2CCCc3cc(NS(=O)(=O)c4cc(C)ccc4C)ccc32)cc1	13 µM (active)	–
O=C(O)COc1ccccc1/C=C1\C(=O)NC(=O)N(CCC2=CCCCC2)C1=O	inactive	–
COc1cc(C2c3cc4c(cc3C(O)C3COC(=O)C23)OCO4)cc(OC)c1OC (centres undefined)	28.2 nM (active) and 73.1 nM (active)	–
O=C(O)/C=C/c1ccc2c(c1)OCO2	inactive	–
CN(C)c1nc(N(C)C)nc(N(C#N)CCCl)n1	inactive	–
CC(=O)Nc1ccccc1C(=O)OCC(=O)c1cccc2ccccc12	inactive	–
CCCC[N+]1(C)C2CC(OC(=O)C(CO)c3ccccc3)CC1C1OC12 (centres undefined)	inactive	–
Cc1c(Oc2cc(NN3CCCCC3)c([N+](=O)[O-])cc2[N+](=O)[O-])cccc1[N+](=O)[O-]	inactive	–
O=c1[nH]c(=O)n(Cc2ccccc2)c(O)c1/C=N/Nc1c(F)c(F)c(F)c(F)c1F	inactive	–
